Measurements taken from PubChem BioAssay (NCI).
This is part of a sample that, as a whole, favours compounds with a hit. Of some 83,000 tested, about 20% had one in any assay.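 The test compound was applied at a single concentration to cells in 96-well plates for 48 hours, and percent growth was recorded.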 Active and inactive are the calls of the source. How the source made its calls: active means growth percent below 10; inactive means the rest.

Legend:
Assay in all cases: NCI-60 one-dose screen, 48 h (100 = growth as untreated, 0 = no growth, -100 = all killed)
Conditions in all cases: 10 µM unless noted
[1] = system: T-47D breast
[2] = system: BT-549 breast
[3] = system: MDA-MB-435 melanoma
[4] = system: SW-620 colon
[5] = system: MCF7 breast
[6] = system: HCT-116 colon
[7] = system: HCC-2998 colon
[8] = system: KM12 colon

Measured: growth

CCCCNCC(O)c1cc(-c2ccc(C(F)(F)F)cc2)nc(-c2ccc(C(F)(F)F)cc2)c1 (centres undefined)
active: [1] -80.3% | [2] -31.2% | [3] -68.6% | [4] -82.1% | [5] -84.8% | [6] -88.5% | [7] -75.8% | [8] -89.2%

O=c1[nH]c2ccccc2n2cc3cccnc3c12
inactive: [1] 81% | [2] 111% | [3] 12.5% | [4] 31.5% | [5] 32.2% | [6] 33% | [7] 82.1% | [8] 52.6%

CC(C)CC(NC(=O)C(CCCN=C(N)N)NC(=O)OCc1ccccc1)C(=O)NC(CNC(=O)/C=C/c1ccccc1)C(C)C (centres undefined)
inactive: [1] 96.2% | [2] 107% | [3] 97.5% | [4] 105% | [5] 91% | [6] 102% | [7] 137% | [8] 105%

CCCCCCCCCCCCCCCCCC1=NC(C)(C)CN1C(C)(C)CO
active: [1] -19.5% | [3] -68.7% | [4] -100% | [5] -81% | [6] -100% | [7] -100% | [8] -100%
inactive: [2] 64.7%

COc1cc(Nc2ccnc3ccc(Br)cc23)cc(OC)c1OC
inactive: [1] 40.9% | [2] 53.7% | [4] 19.4% | [5] 15.5% | [6] 21.7% | [7] 71.4% | [8] 21%
active: [3] -41.5%

Cc1ccccc1N1C(c2ccccc2)=NNC12C=CC(=O)c1c(O)cccc12 (centres undefined)
active: [3] -89.5%
inactive: [1] 87.7% | [2] 77% | [4] 98.6% | [5] 73.5% | [6] 66.5% | [7] 90.3% | [8] 77.6%

C=CCn1c(SCC(=O)Nc2ccc(/C(C)=N\O)cc2)nnc1-c1cc(-c2ccc(Cl)cc2)nc2ccccc12
active: [1] 7.73%
inactive: [2] 33.5% | [3] 30.8% | [4] 41.1% | [5] 14% | [6] 19.5% | [7] 21% | [8] 16.5%

CCN(CC)CCCC(C)Nc1cnc(C(=O)Nc2cc(C)cc3cccnc23)cn1 (centres undefined)
inactive: [1] 32.6% | [2] 93.3% | [3] 83.7% | [4] 75.3% | [5] 57.3% | [6] 18% | [7] 89.8% | [8] 97.9%

CN(C)CCOc1nc2c3ccncc3cc(-c3cccc(Cl)c3)c2c2cnccc12
inactive: [1] 38.7% | [2] 52.6% | [3] 30% | [4] 27.4% | [5] 12.5% | [6] 11.4% | [7] 45% | [8] 31.8%

COCCn1c(Nc2ccc(C(=O)NO)cc2)nc2ccccc21
inactive: [1] 35.3% | [2] 86.6% | [3] 46% | [4] 29.6% | [5] 61.4% | [6] 19.4% | [7] 73.3% | [8] 51.9%

Cc1ccccc1CNc1ncnc2[nH]ncc12
inactive: [1] 96.9% | [2] 105% | [3] 90.3% | [4] 114% | [5] 104% | [6] 100% | [7] 105% | [8] 112%

COc1c(-c2cc(-c3ccc(C)o3)[nH]c(=O)n2)c(O)cc2occc12
inactive: [1] 45.5% | [2] 54% | [4] 22.3% | [5] 28.1% | [6] 42.8% | [7] 92.1% | [8] 36.1%
active: [3] -38.6%

CCOC(=O)c1ccc(NC(=O)NC2=NCCS2)cc1
inactive: [1] 35.8% | [2] 24.2% | [3] 48.3% | [4] 77.8% | [5] 33.4% | [6] 93% | [7] 45% | [8] 15.5%

CN(CCO)c1ccc(N2Cc3ccccc3OC3=C2C(=O)c2c(O)ccc(O)c2C3=O)cn1
active: [1] -42.7% | [2] -73.2% | [3] -84% | [4] -51.7% | [5] -34.9% | [6] -85.6% | [7] -84.2% | [8] -78%

C=CCN(CCOC(=O)c1ccc([N+](=O)[O-])cc1)CCOC(=O)c1ccc([N+](=O)[O-])cc1
inactive: [1] 90.5% | [2] 100% | [3] 107% | [4] 100% | [5] 96.3% | [6] 96.2% | [7] 105% | [8] 103%

CSC(=S)N/N=C(\C)c1ccccn1
active: [5] 7.66% | [6] 9.68%
inactive: [1] 21.8% | [2] 28.8% | [3] 35.8% | [4] 29.5% | [7] 28% | [8] 19.9%

COc1ccc(NC(=O)C2c3ccccc3C(=O)N(CC(C)C)C2c2cccs2)cc1 (centres undefined)
inactive: [1] 102% | [2] 98.9% | [3] 103% | [4] 92% | [5] 82.3% | [6] 93.3% | [7] 93.3% | [8] 97.5%

COS(=O)(=O)CCN(CCOS(C)(=O)=O)S(C)(=O)=O
inactive: [1] 98% | [2] 97.5% | [3] 108% | [4] 107% | [5] 96% | [6] 100% | [7] 98% | [8] 105%

COc1c(B(O)O)cccc1-c1nc2ccc3[nH]ncc3c2c2c1CCCC2
inactive: [1] 39.2% | [3] 38.4% | [7] 53.3%
active: [2] 7.15% | [4] 8.47% | [5] 2.24% | [6] 6% | [8] 1.71%

O=C1C2=C(C(=O)c3c(O)ccc(O)c31)N(c1ccc(N3CCOCC3)nc1)Cc1ccccc1O2
active: [1] -41% | [2] -78.5% | [3] -28.6% | [4] -54.3% | [5] -34.2% | [6] -84.5% | [7] -66.3% | [8] -34.9%

COc1cc2nccc(Oc3ccc(NC(=O)C4(C(=O)Nc5c(F)cc(F)cc5F)CC4)cc3)c2cc1Oc1ccc(N)cn1
inactive: [1] 29% | [2] 74.2% | [4] 40.3% | [5] 31.7% | [6] 56.6% | [7] 81.5% | [8] 15.5%
active: [3] 3.8%

Nc1nc(N)c2c(n1)NC(c1sc(Cl)nc1Cl)CC(c1ccc3c(c1)OCO3)=N2 (centres undefined)
inactive: [1] 39.1% | [2] 27.2% | [4] 13.2% | [5] 26.2% | [6] 20.1% | [7] 61.2% | [8] 34.2%
active: [3] -9.34%

CN(C)c1ccc(N2Cc3ccccc3OC3=C2C(=O)c2c(O)ccc(O)c2C3=O)cn1
active: [1] -47.9% | [2] -71.2% | [3] -21.3% | [4] -58.3% | [5] -55% | [6] -86.8% | [7] -75.2% | [8] -41.9%

COc1cc2nccc(Oc3ccc(NC(=O)C4(C(=O)Nc5ccc(F)cc5)CC4)cc3)c2cc1Oc1ccc(N)cn1
inactive: [2] 61.9% | [4] 36.8% | [6] 40.7% | [7] 72%
active: [1] 5.99% | [3] 3.34% | [5] 9.52% | [8] 3.7%

[O-]/[N+](=C\c1ccccc1)CC1(O)CCCCC1
inactive: [1] 106% | [2] 111% | [3] 100% | [4] 94.2% | [5] 92.7% | [6] 117% | [7] 115% | [8] 100%

CC1(C)C(N(O)C(=O)Nc2ccc(Cl)cc2)N(c2ccc(Cl)cc2)C(=O)N1CC(=O)N/N=C/C=C/c1ccc([N+](=O)[O-])o1 (centres undefined)
active: [2] -19.1% | [3] -15.3% | [4] -15.7% | [5] 7.37% | [6] -98.1% | [7] -90.6%
inactive: [1] 34.3% | [8] 23.1%

Clc1ccc2c(c1)-c1ccccc1C1=NCCN12
inactive: [1] 29.6% | [2] 71.5% | [3] 29.4% | [4] 22.5% | [5] 10.6% | [6] 21% | [7] 40.7% | [8] 33.3%

CC(=O)N(C)c1ccc(Nc2cc(C)[nH]c3ccc4ncnc4c23)cc1
inactive: [1] 47.5% | [2] 61.6% | [3] 81.3% | [4] 45.5% | [5] 28.3% | [6] 19.2% | [7] 26.9% | [8] 67.6%
